Measured values: the supplement of paper PMC6853941
Where a name gives a salt, the structure may show the parent alone. Values without a mark were called inactive.

Test system: MCF10A
Experiment: perturbation Mahalanobis distance of morphological profile vs DMSO controls (Mahalanobis distance (SD units)); higher = stronger morphological change, active = 7 or more
Conditions: 72 h
Experimental: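 MCF10A cells were seeded onto drugs dispensed acoustically into 384-well plates, using one dose per drug chosen from its human peak plasma concentration, and incubated for 72 h at 37 °C. Cells were stained for DNA, tubulin and mitochondria and imaged; 78 CellProfiler features were extracted, plate-normalised and compared with DMSO wells.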

[1] = screen batch: Batch1_Mahalanobis_Distance
[2] = screen batch: Batch2_Mahalanobis_Distance

COc1cccc2c1C(=O)c1c(O)c3c(c(O)c1C2=O)C[C@@](O)(C(=O)CO)C[C@@H]3O[C@H]1C[C@H](N)[C@H](O)[C@H](C)O1 [Doxorubicin] (0.18 µM)
perturbation Mahalanobis distance [1]: 11.1 (active) | perturbation Mahalanobis distance [2]: 16.7 (active)

O=C(Nc1ccc([N+](=O)[O-])cc1Cl)c1cc(Cl)ccc1O [Niclosamide] (5.3 µM)
perturbation Mahalanobis distance [2]: 5.7

Cc1cn[nH]c1 [Fomepizole] (299.6 µM)
perturbation Mahalanobis distance [1]: 2.14 | perturbation Mahalanobis distance [2]: 3.81

COCCCC/C(=N\OCCN)c1ccc(C(F)(F)F)cc1 [Fluvoxamine] (3.9 µM)
perturbation Mahalanobis distance [1]: 2.43 | perturbation Mahalanobis distance [2]: 2.47

CCN(CC)CCNC(=O)c1c(C)[nH]c(/C=C2\C(=O)Nc3ccc(F)cc32)c1C [Sunitinib] (0.73 µM)
perturbation Mahalanobis distance [1]: 3.08 | perturbation Mahalanobis distance [2]: 2.88

COc1ccccc1OCC(O)CN1CCN(CC(=O)Nc2c(C)cccc2C)CC1 (centres undefined) [Ranolazine] (37.4 µM)
perturbation Mahalanobis distance [1]: 2.73 | perturbation Mahalanobis distance [2]: 3.08

CC(=O)c1ccc(S(=O)(=O)NC(=O)NC2CCCCC2)cc1 [Acetohexamide] (10 µM)
perturbation Mahalanobis distance [1]: 3.84 | perturbation Mahalanobis distance [2]: 4.7

NC(=O)OCC(COC(N)=O)c1ccccc1 [Felbamate] (205.7 µM)
perturbation Mahalanobis distance [1]: 2.24 | perturbation Mahalanobis distance [2]: 2.91

CC/C(=C(\c1ccccc1)c1ccc(OCCN(C)C)cc1)c1ccccc1 [Tamoxifen] (6.7 µM)
perturbation Mahalanobis distance [1]: 2.61 | perturbation Mahalanobis distance [2]: 2.63

O=C1CC2(CCCC2)C(O)C(=O)N1CCCCN1CCN(c2ncccn2)CC1 (centres undefined) [6-Hydroxybuspirone] (0.05 µM)
perturbation Mahalanobis distance [1]: 3.46 | perturbation Mahalanobis distance [2]: 3.29

Clc1ccc(C(c2ccccc2Cl)C(Cl)Cl)cc1 (centres undefined) [Mitotane] (62.5 µM)
perturbation Mahalanobis distance [1]: 3.41 | perturbation Mahalanobis distance [2]: 4.02

Cc1c(OCC(F)(F)F)ccnc1CS(=O)c1nc2ccccc2[nH]1 (centres undefined) [Lansoprazole] (23 µM)
perturbation Mahalanobis distance [1]: 4.87 | perturbation Mahalanobis distance [2]: 8.49 (active)

Nc1ncn([C@@H]2O[C@H](CO)[C@@H](O)[C@H]2O)c(=O)n1 [Azacitidine] (15.4 µM)
perturbation Mahalanobis distance [1]: 14.8 (active) | perturbation Mahalanobis distance [2]: 17.2 (active)

COc1cc(Cc2cnc(N)nc2N)cc(OC)c1OC [Trimethoprim] (43.1 µM)
perturbation Mahalanobis distance [1]: 4.35 | perturbation Mahalanobis distance [2]: 3.85

CCc1c2c(nc3ccc(OC(=O)N4CCC(N5CCCCC5)CC4)cc13)-c1cc3c(c(=O)n1C2)COC(=O)[C@]3(O)CC [Irinotecan] (16.8 µM)
perturbation Mahalanobis distance [1]: 11.9 (active) | perturbation Mahalanobis distance [2]: 16.6 (active)

CC1(C)C[C@@H]1C(=O)N/C(=C\CCCCSC[C@H](N)C(=O)O)C(=O)O [Cilastatin] (153.4 µM)
perturbation Mahalanobis distance [1]: 3.43 | perturbation Mahalanobis distance [2]: 3.46

CNC(=O)c1cc(Oc2ccc(NC(=O)Nc3ccc(Cl)c(C(F)(F)F)c3)cc2)ccn1 [Sorafenib] (10.76 µM)
perturbation Mahalanobis distance [1]: 2.94 | perturbation Mahalanobis distance [2]: 2.6

CCOC(=O)c1ncn2c1CN(C)C(=O)c1cc(F)ccc1-2 [Flumazenil] (1.6 µM)
perturbation Mahalanobis distance [1]: 4.28 | perturbation Mahalanobis distance [2]: 3.54

CCCCc1oc2ccc(NS(C)(=O)=O)cc2c1C(=O)c1ccc(OCCCN(CCCC)CCCC)cc1 [Dronedarone] (1.3 µM)
perturbation Mahalanobis distance [1]: 3.58 | perturbation Mahalanobis distance [2]: 2.07

NC(=O)NO [Hydroxyurea] (650 µM)
perturbation Mahalanobis distance [2]: 15.4 (active)

CC1=NS(=O)(=O)c2cc(Cl)ccc2N1 [Diazoxide] (86.7 µM)
perturbation Mahalanobis distance [1]: 2.69

COc1cc(C)c(/C=C/C(C)=C/C=C/C(C)=C/C(=O)O)c(C)c1C [Acitretin] (7.7 µM)
perturbation Mahalanobis distance [1]: 6.19

C[C@@H]1CCC2[C@@H](C)[C@@H](O)O[C@@H]3OC4(C)CC[C@@H]1[C@@]23OO4 (some centres undefined) [Dihydroartemisinin] (13.2 µM)
perturbation Mahalanobis distance [1]: 10.7 (active) | perturbation Mahalanobis distance [2]: 16.7 (active)

O=C(Nc1ncc([N+](=O)[O-])s1)c1ccccc1O [Tizoxanide] (48.8 µM)
perturbation Mahalanobis distance [2]: 3

Nc1cc(N2CCCCC2)nc(N)[n+]1OS(=O)(=O)[O-] [Minoxidil Sulfate] (4.3 µM)
perturbation Mahalanobis distance [1]: 3.4 | perturbation Mahalanobis distance [2]: 3.55

CNC1(C)C2CCC(C2)C1(C)C (centres undefined) [Mecamylamine] (3.6 µM)
perturbation Mahalanobis distance [1]: 2.25 | perturbation Mahalanobis distance [2]: 3.11

CCn1cc(C(=O)O)c(=O)c2cc(F)c(N3CCNCC3)nc21 [Enoxacin] (62.4 µM)
perturbation Mahalanobis distance [1]: 7.28 (active) | perturbation Mahalanobis distance [2]: 4.85
